Assay outcomes (PubChem)
Hits are enriched below; roughly 6.7% of the tested compounds scored in any of these assays.
Pf Dd2 inh: inhibitors of Plasmodium falciparum Dd2 growth; P. falciparum Dd2 growth, SYBR Green, 72 h; active compounds read low; activity change, % at 10 µM; 2.3% of 94,000 active; AID 1159554; in the data active means activity change below about -80%; inconclusive means no clear call, values can overlap the other calls
C diff HTS: inhibitors of Clostridium difficile growth; growth activity, negative = inhibition, % at 16 µg/mL (by protocol); Clostridium difficile clinical isolate growth, OD600, 24 h; active compounds read low; 0.25% of 86,000 active;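 active means mean growth activity at or below -80% and every replicate also at or below -80%; inconclusive means mean at or below -80% but some replicate above -80%; inactive means mean growth activity above -80%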
T cruzi growth-1: inhibitors of T. cruzi proliferation | inhibition, % at 8.34 µM | T. cruzi beta-gal in NIH3T3, GalScreen luminescence, 90 h | 5.9% of 77,000 active;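 active means mean inhibition above about 93%, with at least 55% of replicates each passing it, limit read from the data, passing the limit was not always enough; inconclusive means only one of those two conditions holds; inactive means neither condition holds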
T cruzi growth-2: blocks T. cruzi growth in NIH3T3 host cells. shares compounds with T cruzi growth-1. T. cruzi beta-gal in NIH3T3, GalScreen luminescence, 90 h. inhibition, % at 8.35 µM. 72% of 5,600 active;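 active means mean replicate inhibition above about 95% and at least 55% of replicates individually reaching it, limit read from the data; inconclusive means only one of the two criteria is met; inactive means neither criterion is met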
T cruzi growth-3: Trypanosoma cruzi proliferation inhibition; T. cruzi beta-gal in NIH3T3, GalScreen luminescence, 90 h; shares compounds with T cruzi growth-1; 21% of 5,600 active; inhibition, % at 2.09 µM;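 active means mean inhibition above about 95%, with at least 55% of replicates also reaching it, limit read from the data; inconclusive means meets just one of the two conditions; inactive means meets neither condition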
3T3 cytotox: cytotoxicity in mouse NIH/3T3 fibroblasts. cytotoxicity (signal decrease), % at 8.35 µM. shares compounds with T cruzi growth-1. NIH/3T3 viability, CellTiter-Glo ATP luminescence, 90 h. 14% of 5,600 active;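 active means mean signal decrease across replicates above about 35% based on untreated-well scatter, with enough replicates individually passing, limit read from the data; inconclusive means no rule stated though some were filed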
3T3 cytotox 2: kills mouse NIH/3T3 fibroblasts; shares compounds with T cruzi growth-1; NIH/3T3 viability, CellTiter-Glo ATP luminescence, 90 h; inhibition, % at 24.9 µM; 56% of 5,600 active;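 active means mean loss of cell viability signal at or above a set limit, and enough replicates individually reaching it; inconclusive means meets only the mean limit or only the replicate share; inactive means meets neither condition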
Large screens that a line does not name were inactive (follow-up assays come after a bar, where shown).

O=C(C[C@@H]1C=C[C@H](NC(=O)C2CC2)[C@@H](CO)O1)NCc1ccncc1	none (no result: T cruzi growth-1)
CC(C)CC#Cc1ccc2c(c1)O[C@H](CN(C)C(=O)Cc1ccccc1)[C@H](C)CN([C@H](C)CO)S2(=O)=O	T cruzi growth-1 125 | T cruzi growth-2 inactive | T cruzi growth-3 inactive | 3T3 cytotox inactive | 3T3 cytotox 2 106
C[C@H]1CN([C@@H](C)CO)C(=O)c2cc(C#CC(C)(C)O)cnc2O[C@@H]1CN(C)C(=O)CN(C)C	none
CC(=O)N(C)C[C@H]1Oc2cc(-c3ccc(F)cc3)ccc2S(=O)(=O)N([C@@H](C)CO)C[C@H]1C	none
C[C@@H]1CN([C@H](C)CO)S(=O)(=O)c2ccc(-c3ccc(F)cc3)cc2O[C@@H]1CN(C)C(=O)C1CCCCC1	T cruzi growth-1 107.7 | T cruzi growth-2 103.5 | T cruzi growth-3 inactive | 3T3 cytotox inactive | 3T3 cytotox 2 101.6
OC[C@@H]1[C@@H](c2ccc(-c3ccc(F)cc3)cc2)[C@H]2CN(Cc3ccncc3)CCCCN12	none
CCCNC(=O)[C@H]1[C@H](CO)[C@H]2Cn3c(cccc3=O)[C@@H]1N2C(=O)Nc1cc(F)ccc1F	T cruzi growth-1 101 | T cruzi growth-2 inconclusive | T cruzi growth-3 inactive | 3T3 cytotox inactive | 3T3 cytotox 2 inactive
C[C@@H]1CCCCO[C@H](CN(C)Cc2ccncc2)[C@H](C)CN([C@@H](C)CO)C(=O)c2cc(NS(=O)(=O)c3cccs3)ccc2O1	none
CCCNC(=O)N1[C@H](CO)[C@H](c2ccc(C3=CCCC3)cc2)[C@@H]1C#N	none
C[C@@H]1CN([C@@H](C)CO)C(=O)Cc2cc(NC(=O)Nc3ccc(C(F)(F)F)cc3)ccc2O[C@@H]1CN(C)C(=O)Nc1ccc(F)cc1	none
COc1ccc2c3c(n(C)c2c1)[C@H](CO)N(Cc1ccccc1F)CC31CCN(C(=O)C2CCC2)CC1	none (no result: T cruzi growth-1)
C[C@@H]1CN([C@H](C)CO)C(=O)c2cc(NC(=O)Nc3ccc(F)cc3)ccc2O[C@@H](C)CCCCO[C@H]1CN(C)C	none
CC(C)CC#Cc1ccc2c(c1)O[C@H](CN(C)C(=O)C1CCCCC1)[C@H](C)CN([C@@H](C)CO)S2(=O)=O	T cruzi growth-1 112 | T cruzi growth-2 102 | T cruzi growth-3 103 | 3T3 cytotox inactive | 3T3 cytotox 2 104
C[C@H]1CCCCO[C@@H](CN(C)C(=O)Nc2ccc(F)cc2)[C@@H](C)CN([C@@H](C)CO)C(=O)c2cc(NC(=O)Nc3ccc(C(F)(F)F)cc3)ccc2O1	T cruzi growth-1 101.5 | T cruzi growth-2 102.5 | T cruzi growth-3 111.3 | 3T3 cytotox inactive | 3T3 cytotox 2 inactive
C[C@@H]1CN([C@@H](C)CO)C(=O)CCCn2cc(nn2)CO[C@H]1CN(C)Cc1ccccc1	T cruzi growth-1 121 | T cruzi growth-2 inactive | T cruzi growth-3 inactive | 3T3 cytotox inactive | 3T3 cytotox 2 inactive
COc1cccc(NC(=O)N(C)C[C@@H]2Oc3cc(C#CC4(O)CCCC4)ccc3S(=O)(=O)N([C@H](C)CO)C[C@@H]2C)c1	none (no result: T cruzi growth-1)
CN(C)C(=O)c1ccc(-c2ccc3c(c2)[C@H]2[C@H](CCN2C(=O)C2CCCCC2)[C@@H](CO)N3C)cc1	none (no result: T cruzi growth-1)
C[C@@H]1CCCCO[C@@H](CN(C)Cc2ccc3c(c2)OCO3)[C@H](C)CN([C@@H](C)CO)C(=O)c2cc(NC(=O)c3ccncc3)ccc2O1	none
COc1ccc(NC(=O)N(C)C[C@H]2Oc3c(NC(=O)CCCCCC(=O)Nc4ccccc4N)cccc3C(=O)N([C@H](C)CO)C[C@@H]2C)cc1	none (no result: T cruzi growth-1)
COc1ccc(S(=O)(=O)N(C)C[C@@H]2Oc3ncc(C#Cc4ccccc4)cc3C(=O)N([C@H](C)CO)C[C@@H]2C)cc1	T cruzi growth-1 109 | T cruzi growth-2 101 | T cruzi growth-3 inactive | 3T3 cytotox inactive | 3T3 cytotox 2 63
C[C@@H]1CN([C@H](C)CO)C(=O)c2cccc(NC(=O)CCCCCC(=O)Nc3ccccc3N)c2O[C@H]1CN(C)C(=O)Nc1cccc2ccccc12	none (no result: T cruzi growth-1)
C[C@H]1CCCCO[C@H](CN(C)C(=O)Cc2ccccc2)[C@@H](C)CN([C@@H](C)CO)C(=O)c2cc(NC(=O)C3CCCCC3)ccc2O1	none
COc1cccc(-c2ccc3c(c2)O[C@@H](CN(C)Cc2cccnc2)[C@H](C)CN([C@H](C)CO)S3(=O)=O)c1	T cruzi growth-1 112 | T cruzi growth-2 inconclusive | T cruzi growth-3 inactive | 3T3 cytotox 56 | 3T3 cytotox 2 104
CN(C)C(=O)c1ccc(-c2ccc3c(c2)[C@H]2[C@H](CCN2C(=O)C2CC2)[C@@H](CO)N3C)cc1	T cruzi growth-1 102 | T cruzi growth-2 101 | T cruzi growth-3 99 | 3T3 cytotox inactive | 3T3 cytotox 2 inactive
COc1ccc2c3c([nH]c2c1)[C@@H](CO)N(C(=O)C1CCC1)CC31CCN(S(C)(=O)=O)CC1	none (no result: T cruzi growth-1)
C[C@H](CO)N1C[C@H](C)[C@@H](CN(C)Cc2ccc3c(c2)OCO3)Oc2c(NC(=O)c3cnccn3)cccc2C1=O	none
CCNC(=O)[C@@H]1[C@@H](CO)[C@@H]2Cn3c(cccc3=O)[C@H]1N2C(=O)Nc1cc(F)ccc1F	none (no result: T cruzi growth-1)
COc1ccc(S(=O)(=O)Nc2cccc3c2O[C@H](CN(C)Cc2ccc(C(=O)O)cc2)[C@@H](C)CN([C@@H](C)CO)C3=O)cc1	none
Cc1ccc(S(=O)(=O)N(C)C[C@H]2Oc3cc(C#CC4CCCC4)ccc3S(=O)(=O)N([C@@H](C)CO)C[C@H]2C)cc1	T cruzi growth-1 123.2 | T cruzi growth-2 inactive | T cruzi growth-3 111.5 | 3T3 cytotox inactive | 3T3 cytotox 2 46.3
COc1ccc(-c2ccc3c(c2)O[C@H](CN(C)C(=O)Nc2ccccc2F)[C@H](C)CN([C@H](C)CO)S3(=O)=O)cc1	none
COc1cccc(NC(=O)N(C)C[C@H]2Oc3cc(C#CC4(O)CCCC4)ccc3S(=O)(=O)N([C@H](C)CO)C[C@H]2C)c1	none (no result: T cruzi growth-1)
C[C@@H]1CN([C@H](C)CO)S(=O)(=O)c2ccc(/C=C/c3ccccc3)cc2O[C@H]1CN(C)C(=O)CN1CCOCC1	none
Cc1cccc(S(=O)(=O)N2C[C@H]3[C@@H](c4ccccc42)[C@@H](CO)N3CC2CCCC2)c1	T cruzi growth-1 99.1 | T cruzi growth-2 103.6 | T cruzi growth-3 inactive | 3T3 cytotox inactive | 3T3 cytotox 2 103.2
COc1ccc(S(=O)(=O)N[C@@H]2CC[C@@H](CC(=O)N3CCN(c4ccccc4)CC3)O[C@H]2CO)cc1	none
C[C@H]1CN([C@@H](C)CO)C(=O)c2cccc(N(C)C)c2O[C@@H]1CN(C)Cc1ccc(Cl)c(Cl)c1	T cruzi growth-1 100 | T cruzi growth-2 108 | T cruzi growth-3 inactive | 3T3 cytotox inactive | 3T3 cytotox 2 103
COc1cccc(NC(=O)N(C)C[C@@H]2Oc3cc(-c4ccccc4F)ccc3S(=O)(=O)N([C@H](C)CO)C[C@@H]2C)c1	T cruzi growth-1 98 | T cruzi growth-2 111 | T cruzi growth-3 inactive | 3T3 cytotox inactive | 3T3 cytotox 2 50
C[C@@H]1CCCCO[C@H](CN(C)C(=O)Nc2ccccc2)[C@H](C)CN([C@@H](C)CO)C(=O)c2cc(NC(=O)C3CCCCC3)ccc2O1	none
